Experimental data reported in PubChem BioAssay (NCATS).
Results filed as inconclusive are left out. Calls of active or inactive are those of the source. Calls come from the whole dose curve; as a rule, active = well fitted curve in the direction sought with a large enough effect; inconclusive = small, poorly fitted or top-dose-only effect, or another doubt; inactive = no such curve, though single readings can be large; an effect the other way counts as inactive or inconclusive.

Experiments:
C33A = assay: Primary qHTS to identify gynecologic anti-cancer compounds using libraries of approved drugs and bioactive compounds (AID 1345084); conditions: Gynecologic cancer cell panel viability, ATPlite luminescence, 48 h; series mostly up to 57.5 µM; note: nearly all actives have a fitted effect of over 55% in size; note: potency is the fitted concentration of half-maximal effect
How it was run: (§1)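 Cytotoxicity screen measuring ATP content by luciferase luminescence. Each compound is applied at five concentrations for 48 h at 37 C with 5% CO2.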

Hek293T = assay: as above; conditions: Gynecologic cancer cell panel viability, ATPlite luminescence, 48 h, control line for the selectivity index; series mostly up to 57.5 µM
How it was run: as §1

SKOV3 = assay: as above; conditions: Gynecologic cancer cell panel viability, ATPlite luminescence, 48 h; series mostly up to 57.5 µM
How it was run: as §1

[1] = qHTS assay to identify inhibitors of the type 1 interferon - major histocompatibility complex class I in skeletal muscle: Counter screen cell viability and HiBit confirmation (AID 1347412); conditions: iHSKM muscle cells + IFN-b, HiBiT or CellTiter-Glo, 24 h; Viability; at 45.9 µM (top of the series); note: nearly all actives have a fitted effect of over 60% in size
How it was run: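 Myoblasts (C25cl48, HLA-B HiBiT) seeded in medium without dexamethasone, IFN-b 4 ng/ml added except unstimulated columns; 1 hr later compounds pinned (12-pt 1:3, top 46 uM final). Incubated 24 hrs, lysed 10 min, luminescence measured.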

Es-2 = assay: Primary qHTS to identify gynecologic anti-cancer compounds using libraries of approved drugs and bioactive compounds (AID 1345084); conditions: Gynecologic cancer cell panel viability, ATPlite luminescence, 48 h; series mostly up to 57.5 µM; note: nearly all actives have a fitted effect of over 55% in size; note: potency is the fitted concentration of half-maximal effect
How it was run: as §1

CAOV3 = assay: as above; conditions: Gynecologic cancer cell panel viability, ATPlite luminescence, 48 h; series mostly up to 57.5 µM
How it was run: as §1

CASKI = assay: as above; conditions: Gynecologic cancer cell panel viability, ATPlite luminescence, 48 h; series mostly up to 57.5 µM
How it was run: as §1

HeLa = assay: as above; conditions: Gynecologic cancer cell panel viability, ATPlite luminescence, 48 h; series mostly up to 57.5 µM
How it was run: as §1

JEG-3 = assay: as above; conditions: Gynecologic cancer cell panel viability, ATPlite luminescence, 48 h; series mostly up to 57.5 µM
How it was run: as §1

OV90 = assay: as above; conditions: Gynecologic cancer cell panel viability, ATPlite luminescence, 48 h; series mostly up to 57.5 µM
How it was run: as §1

PA-1 = assay: as above; conditions: Gynecologic cancer cell panel viability, ATPlite luminescence, 48 h; series mostly up to 57.5 µM
How it was run: as §1

Tov-21-G = assay: as above; conditions: Gynecologic cancer cell panel viability, ATPlite luminescence, 48 h; series mostly up to 57.5 µM
How it was run: as §1

Tov112D = assay: as above; conditions: Gynecologic cancer cell panel viability, ATPlite luminescence, 48 h; series mostly up to 57.5 µM
How it was run: as §1
% is set by controls: 0 for no effect and ±100 for the full control effect.

Cc1sc2c(c1C)C(c1ccc(Cl)cc1)=N[C@@H](CC(=O)Nc1ccc(OCCOCCOCCOCCNc3cccc4c3C(=O)N(C3CCC(=O)NC3=O)C4=O)cc1)c1nnc(C)n1-2 (stereo partly drawn)
active: Potency (SKOV3) 2.82 µM
inactive: Potency (C33A) | Potency (Hek293T) | activity change, negative = inhibition [1] 0.552%

Cc1c(NC(=O)c2cc3c(s2)CCCC3)cccc1-c1cn(C)c(=O)c(Nc2ccc(C3C(=O)N(C)CCN3C)cc2)n1 (stereo not drawn)
inactive: Potency (C33A) | Potency (Es-2) | Potency (Hek293T)

O=C(c1ccc(Cl)cc1)N1CCN(c2ccnc3cc(Cl)ccc23)CC1
inactive: Potency (CAOV3) | Potency (CASKI) | Potency (Es-2) | Potency (HeLa) | Potency (Hek293T) | Potency (JEG-3) | Potency (OV90) | Potency (PA-1) | Potency (SKOV3) | Potency (Tov-21-G) | Potency (Tov112D)

C=C1CC[C@@H]2[C@](C)(CO)[C@H](O)CC[C@@]2(C)[C@@H]1CC(=O)C1=CCOC1=O
inactive: Potency (C33A) | Potency (Hek293T) | Potency (OV90) | Potency (SKOV3)

CC(C)C[C@@H](N)C(=O)N[C@H]1C(=O)N[C@@H](CC(N)=O)C(=O)N[C@H]2C(=O)N[C@H]3C(=O)N[C@H](C(=O)N[C@H](C(=O)O)c4cc(O)cc(O)c4-c4cc3ccc4O)[C@H](O)c3ccc(c(Cl)c3)Oc3cc2cc(c3O[C@@H]2O[C@H](CO)[C@@H](O)[C@H](O)[C@H]2O[C@H]2C[C@](C)(N)[C@H](O)[C@H](C)O2)Oc2ccc(cc2Cl)[C@H]1O
inactive: Potency (CAOV3)

Cc1nc(NC(=O)N2CCC[C@H]2C(N)=O)sc1-c1ccnc(C(C)(C)C(F)(F)F)c1
active: Potency (SKOV3) 12.6 µM
inactive: Potency (C33A) | Potency (Es-2) | Potency (HeLa) | Potency (Hek293T) | Potency (JEG-3) | Potency (PA-1) | Potency (Tov-21-G) | Potency (Tov112D)

CC1(C(=O)Nc2ccc(F)nc2)CCCN1c1nc(Nc2cc(C3CC3)[nH]n2)c2cccn2n1 (stereo not drawn)
active: Potency (Hek293T) 5.01 µM | Potency (OV90) 3.55 µM | Potency (Tov-21-G) 14.1 µM
inactive: Potency (C33A) | Potency (Es-2) | Potency (Tov112D)

CN(C)CCC(CSc1ccccc1)Nc1ccc(S(=O)(=O)NC(=O)c2ccc(N3CCN(Cc4ccccc4-c4ccc(Cl)cc4)CC3)cc2)cc1[N+](=O)[O-] (stereo not drawn)
inactive: Potency (C33A) | Potency (Es-2) | Potency (HeLa) | Potency (Hek293T) | Potency (JEG-3) | Potency (PA-1) | Potency (Tov-21-G) | Potency (Tov112D)

Cc1cc(Nc2nc(-c3ccccc3)nc3ccccc23)n[nH]1
active: Potency (PA-1) 10 µM | Potency (Tov-21-G) 10 µM
inactive: Potency (C33A) | Potency (Es-2) | Potency (OV90) | Potency (Tov112D)

Cc1cc2occ(CN(C)CCN(C)Cc3cn(-c4cccc(C(F)(F)F)c4)c4ccccc34)c(=O)c2cc1C
active: Potency (C33A) 31.6 µM | Potency (Tov-21-G) 28.2 µM

COc1cc(N2CCC(O)CC2)ccc1Nc1nc(Nc2ccccc2S(=O)(=O)C(C)C)c2[nH]cnc2n1
inactive: Potency (C33A) | Potency (Es-2) | Potency (Hek293T) | Potency (JEG-3) | Potency (OV90) | Potency (PA-1) | Potency (SKOV3) | Potency (Tov112D)

COc1ccccc1C(=O)Nc1cccc(NC(=O)c2cccc(C)c2)c1
inactive: Potency (CAOV3) | Potency (CASKI) | Potency (Es-2) | Potency (HeLa) | Potency (Hek293T) | Potency (JEG-3) | Potency (OV90) | Potency (PA-1) | Potency (SKOV3) | Potency (Tov-21-G) | Potency (Tov112D)
